# Tests used:
# Assay in all cases: DAPPL (digital affinity profiling via proximity ligation, sequencing); 10 mM Tris-HCl pH 7.5, 50 mM NaCl, 1 mM DTT, 4% glycerol, room temperature, 30 min; GST-TFs on glutathione beads, 16-mer random dsDNA library, 0.1% formaldehyde crosslink after washing; high values mean tight binding
# Conditions in all cases: protein: recombinant; tags: N-terminal GST; dsDNA, one strand shown
# [1] = molecular target: T1, ERF (Homo sapiens, UniProt P50548 1-548)
# T1 sequence: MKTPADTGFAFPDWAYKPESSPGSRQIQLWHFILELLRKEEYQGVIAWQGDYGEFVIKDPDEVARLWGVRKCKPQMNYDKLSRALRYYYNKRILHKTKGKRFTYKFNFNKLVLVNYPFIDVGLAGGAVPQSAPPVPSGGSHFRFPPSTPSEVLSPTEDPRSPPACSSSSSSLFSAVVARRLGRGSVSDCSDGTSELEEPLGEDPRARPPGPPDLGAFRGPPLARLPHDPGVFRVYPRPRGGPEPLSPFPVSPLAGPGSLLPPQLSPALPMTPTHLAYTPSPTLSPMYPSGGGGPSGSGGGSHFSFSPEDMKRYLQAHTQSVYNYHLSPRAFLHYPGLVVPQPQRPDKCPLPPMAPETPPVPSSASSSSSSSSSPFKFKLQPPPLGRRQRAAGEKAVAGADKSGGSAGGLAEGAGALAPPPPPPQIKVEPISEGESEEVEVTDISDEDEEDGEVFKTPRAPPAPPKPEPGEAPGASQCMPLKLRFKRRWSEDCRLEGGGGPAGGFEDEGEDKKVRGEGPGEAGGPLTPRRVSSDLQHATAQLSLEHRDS
# Summary of the method: (§1)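 The binding signal reported is, for every hexamer, its read frequency for a factor over its read frequency for the tag-only sample. Reads came from pools of yeast-expressed, GST-fused human transcription factors on glutathione beads, barcoded with DNA and mixed with that sample, which were incubated with 200 nmole of a random double-stranded 16-mer DNA library in Tris/NaCl/DTT/glycerol buffer at room temperature for 30 min. After washing, the pools were crosslinked with 0.1% formaldehyde, proximity-ligated with BsaI/T4 ligase for 1 h at 37 °C, PCR-amplified and sequenced on an Illumina NextSeq500.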
# [2] = molecular target: T2, ETV3L (Homo sapiens, UniProt Q6ZN32 1-361)
# T2 sequence: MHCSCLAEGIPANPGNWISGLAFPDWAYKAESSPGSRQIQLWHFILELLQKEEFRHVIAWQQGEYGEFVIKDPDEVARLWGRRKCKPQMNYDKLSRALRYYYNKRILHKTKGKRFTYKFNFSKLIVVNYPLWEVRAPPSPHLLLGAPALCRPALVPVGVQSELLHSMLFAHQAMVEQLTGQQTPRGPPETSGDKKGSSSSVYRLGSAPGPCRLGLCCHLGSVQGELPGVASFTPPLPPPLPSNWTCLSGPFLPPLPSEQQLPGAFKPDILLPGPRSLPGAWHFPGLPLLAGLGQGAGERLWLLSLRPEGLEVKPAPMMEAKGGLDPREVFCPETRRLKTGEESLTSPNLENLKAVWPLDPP
# Summary of the method: as §1
# [3] = molecular target: T3, ETS2 (Homo sapiens, UniProt P15036 1-469)
# T3 sequence: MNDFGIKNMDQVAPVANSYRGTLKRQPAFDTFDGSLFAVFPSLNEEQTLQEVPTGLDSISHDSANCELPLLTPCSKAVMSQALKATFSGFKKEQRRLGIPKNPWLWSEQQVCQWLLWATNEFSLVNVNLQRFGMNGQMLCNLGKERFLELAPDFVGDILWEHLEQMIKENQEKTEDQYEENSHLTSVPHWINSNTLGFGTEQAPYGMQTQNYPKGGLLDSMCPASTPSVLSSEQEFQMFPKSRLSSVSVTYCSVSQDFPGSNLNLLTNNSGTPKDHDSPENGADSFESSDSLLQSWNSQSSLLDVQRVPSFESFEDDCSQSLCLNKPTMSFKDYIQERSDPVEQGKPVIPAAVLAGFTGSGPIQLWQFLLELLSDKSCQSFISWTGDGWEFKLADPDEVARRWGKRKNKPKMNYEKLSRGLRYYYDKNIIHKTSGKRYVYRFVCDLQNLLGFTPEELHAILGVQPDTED
# Summary of the method: as §1
# [4] = molecular target: T4, SPDEF (Homo sapiens, UniProt O95238 1-335)
# T4 sequence: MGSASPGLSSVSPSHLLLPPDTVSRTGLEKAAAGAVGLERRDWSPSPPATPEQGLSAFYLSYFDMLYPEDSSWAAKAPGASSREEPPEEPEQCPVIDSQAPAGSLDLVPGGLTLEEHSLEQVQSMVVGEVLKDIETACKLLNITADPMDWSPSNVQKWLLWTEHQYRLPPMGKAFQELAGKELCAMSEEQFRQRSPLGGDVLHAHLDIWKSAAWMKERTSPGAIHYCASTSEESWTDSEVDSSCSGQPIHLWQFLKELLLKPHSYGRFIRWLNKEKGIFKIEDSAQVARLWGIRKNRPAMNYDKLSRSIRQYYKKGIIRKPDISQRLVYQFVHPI
# Summary of the method: as §1
# [5] = molecular target: T5, ETV7 (Homo sapiens, UniProt Q9Y603 1-341)
# T5 sequence: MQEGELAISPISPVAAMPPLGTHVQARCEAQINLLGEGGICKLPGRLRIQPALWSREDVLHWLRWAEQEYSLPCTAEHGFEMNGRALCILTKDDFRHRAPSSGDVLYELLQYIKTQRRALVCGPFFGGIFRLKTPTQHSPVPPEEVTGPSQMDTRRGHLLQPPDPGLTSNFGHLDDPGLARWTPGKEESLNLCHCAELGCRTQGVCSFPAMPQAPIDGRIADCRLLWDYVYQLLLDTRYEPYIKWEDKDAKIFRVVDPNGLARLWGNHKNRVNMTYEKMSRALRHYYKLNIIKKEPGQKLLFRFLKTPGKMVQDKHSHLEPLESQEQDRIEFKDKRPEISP
# Summary of the method: as §1
# [6] = molecular target: T6, ELF5 (Homo sapiens, UniProt Q9UKW6-2 1-255)
# T6 sequence: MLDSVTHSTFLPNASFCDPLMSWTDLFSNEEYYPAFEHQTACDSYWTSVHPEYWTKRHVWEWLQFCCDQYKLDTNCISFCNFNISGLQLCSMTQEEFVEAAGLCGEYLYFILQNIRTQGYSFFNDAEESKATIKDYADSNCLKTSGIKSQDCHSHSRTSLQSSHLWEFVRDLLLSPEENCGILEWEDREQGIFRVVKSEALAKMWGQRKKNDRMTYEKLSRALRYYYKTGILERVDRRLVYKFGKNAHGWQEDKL
# Summary of the method: as §1
# [7] = molecular target: T7, ETV3 (Homo sapiens, UniProt P41162-2 1-143)
# T7 sequence: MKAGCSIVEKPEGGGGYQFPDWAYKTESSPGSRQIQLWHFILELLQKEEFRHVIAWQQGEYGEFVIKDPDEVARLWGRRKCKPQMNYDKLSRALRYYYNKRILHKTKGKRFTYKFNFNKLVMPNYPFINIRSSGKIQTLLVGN
# Summary of the method: as §1
# [8] = molecular target: ETV6 (Homo sapiens, UniProt P41212 1-452)
# Sequence of ETV6 (P41212 whole entry): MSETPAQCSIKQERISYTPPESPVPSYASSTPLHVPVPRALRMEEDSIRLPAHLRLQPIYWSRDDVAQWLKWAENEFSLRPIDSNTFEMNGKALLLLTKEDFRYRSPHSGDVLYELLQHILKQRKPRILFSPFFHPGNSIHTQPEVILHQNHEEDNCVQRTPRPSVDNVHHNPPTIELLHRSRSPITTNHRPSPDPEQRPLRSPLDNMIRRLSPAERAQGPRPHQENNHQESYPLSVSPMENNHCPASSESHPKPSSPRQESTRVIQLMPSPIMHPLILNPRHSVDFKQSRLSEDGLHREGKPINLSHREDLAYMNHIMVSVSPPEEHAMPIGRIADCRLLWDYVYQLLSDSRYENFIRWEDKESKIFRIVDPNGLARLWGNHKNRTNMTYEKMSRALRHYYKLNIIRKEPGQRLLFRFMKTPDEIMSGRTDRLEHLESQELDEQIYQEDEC
# Summary of the method: as §1
Sequence,binding signal [1],binding signal [2],binding signal [3],binding signal [4],binding signal [5],binding signal [6],binding signal [7],binding signal [8]
ATGGTA,"1.38 fold enrichment (6-mer frequency, TF over GST control)","1.35 fold enrichment (6-mer frequency, TF over GST control)","1.37 fold enrichment (6-mer frequency, TF over GST control)","1.31 fold enrichment (6-mer frequency, TF over GST control)","1.48 fold enrichment (6-mer frequency, TF over GST control)","1.39 fold enrichment (6-mer frequency, TF over GST control)","1.35 fold enrichment (6-mer frequency, TF over GST control)","1.31 fold enrichment (6-mer frequency, TF over GST control)"
GTTCCT,"1.49 fold enrichment (6-mer frequency, TF over GST control)","1.71 fold enrichment (6-mer frequency, TF over GST control)","1.75 fold enrichment (6-mer frequency, TF over GST control)","1.74 fold enrichment (6-mer frequency, TF over GST control)","1.67 fold enrichment (6-mer frequency, TF over GST control)","2.54 fold enrichment (6-mer frequency, TF over GST control)","1.88 fold enrichment (6-mer frequency, TF over GST control)","1.82 fold enrichment (6-mer frequency, TF over GST control)"
ATCTCT,"1.38 fold enrichment (6-mer frequency, TF over GST control)","1.27 fold enrichment (6-mer frequency, TF over GST control)","1.29 fold enrichment (6-mer frequency, TF over GST control)","1.18 fold enrichment (6-mer frequency, TF over GST control)","1.14 fold enrichment (6-mer frequency, TF over GST control)","1.25 fold enrichment (6-mer frequency, TF over GST control)","1.25 fold enrichment (6-mer frequency, TF over GST control)","1.27 fold enrichment (6-mer frequency, TF over GST control)"
ATGAGC,"1.29 fold enrichment (6-mer frequency, TF over GST control)","1.14 fold enrichment (6-mer frequency, TF over GST control)","1.26 fold enrichment (6-mer frequency, TF over GST control)","1.12 fold enrichment (6-mer frequency, TF over GST control)","1.15 fold enrichment (6-mer frequency, TF over GST control)","1.12 fold enrichment (6-mer frequency, TF over GST control)","1.34 fold enrichment (6-mer frequency, TF over GST control)","1.24 fold enrichment (6-mer frequency, TF over GST control)"
TCGTCT,"1.4 fold enrichment (6-mer frequency, TF over GST control)","1.43 fold enrichment (6-mer frequency, TF over GST control)","1.46 fold enrichment (6-mer frequency, TF over GST control)","1.37 fold enrichment (6-mer frequency, TF over GST control)","1.21 fold enrichment (6-mer frequency, TF over GST control)","1.32 fold enrichment (6-mer frequency, TF over GST control)","1.23 fold enrichment (6-mer frequency, TF over GST control)","1.34 fold enrichment (6-mer frequency, TF over GST control)"
ATCGAT,"1.13 fold enrichment (6-mer frequency, TF over GST control)","1.17 fold enrichment (6-mer frequency, TF over GST control)","1.1 fold enrichment (6-mer frequency, TF over GST control)","1.09 fold enrichment (6-mer frequency, TF over GST control)","1.11 fold enrichment (6-mer frequency, TF over GST control)","1.09 fold enrichment (6-mer frequency, TF over GST control)","1.15 fold enrichment (6-mer frequency, TF over GST control)","1.11 fold enrichment (6-mer frequency, TF over GST control)"

# — PMC7862700, “An all-to-all approach to the identification of sequence-specific readers for epigenetic DNA modifications on cytosine”
